For seven molecules, outcome and AC50 results are on record in PubChem BioAssay (EPA / NIEHS).

Assay [1] addresses Bile acid receptor (Homo sapiens) (UniProt Q96RI1). In words: ATG_IR1_CIS: Attagene CIS-FACTORIAL HepG2 Assay for human Nuclear Receptor Subfamily 1 Group H Member 4 (NR1H4), IR1 submotif (AID 2282946). The settings on record: IR1 reporter transcription, actives raise or lower the signal. The method, boiled down:
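Transient MRTU transfection, HepG2; 24 h dosing; RNA → RT-PCR → 6-FAM primer extension → HpaI digest → capillary electrophoresis fluorescence. Gain/loss of signal fitted relative to DMSO.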

A short description of assay [2]: ATG_GRE_CIS: Attagene CIS-FACTORIAL HepG2 Assay for human Glucocorticoid Response Elements (GRE) (AID 2282947). The settings on record: HepG2 GRE cis-reporter, Attagene multiplex mRNA; actives raise or lower the signal. The method, boiled down: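 Following 24 h chemical exposure of transiently transfected HepG2 cells, total RNA was reverse-transcribed and reporter cDNA amplified, fluorescently labelled and sized by capillary electrophoresis. Signal gain or loss was fitted relative to DMSO vehicle.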

A short description of assay [3]: ATG_ISRE_CIS: Attagene CIS-FACTORIAL HepG2 Assay for human Interferon Regulatory Factor 1 (IRF1) binding to an Interferon-Stimulated Response Element (ISRE) (AID 2282948). The settings on record: HepG2 ISRE cis-reporter (Attagene), mRNA transcription readout; actives raise or lower the signal. The method, boiled down:
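Quantitation relies on labelled RT-PCR fragments separated by capillary electrophoresis. Human HepG2 cells bearing cis-promoter reporter constructs were treated 24 h; DMSO served as baseline for bidirectional fitting.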

Assay [4] can be described thus: ATG_M_32_CIS: Attagene CIS-FACTORIAL HepG2 Assay for M32 Transcription Factor (Internal Marker) (AID 2282949).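 Note: background control marker of the multiplexed CIS panel rather than a real target.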 The settings on record: HepG2 Attagene cis-factorial M32 reporter, mRNA; actives raise or lower the signal. The method, boiled down:
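Fluorescent capillary electrophoresis peaks of HpaI-digested, FAM-labelled RT-PCR reporter products give the signal. Source: transiently transfected human liver HepG2 cells, 24 h after chemical dosing; bidirectional fitting against DMSO.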

The nature of assay [5]: ATG_M_06_CIS: Attagene CIS-FACTORIAL HepG2 Assay for M06 Transcription Factor (Internal Marker) (AID 2282950). The following applies: HepG2 Attagene CIS-FACTORIAL M06 internal marker reporter; actives raise or lower the signal. Summed up: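 Fluorescence-labelled RT-PCR products from cis-promoter reporter units, cut with HpaI and resolved by capillary electrophoresis, give the signal. Cells are human HepG2, dosed for 24 h. Serves as background control, fitted relative to DMSO.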

The target of assay [6] is Hypoxia-inducible factor 1-alpha (Homo sapiens) (UniProt Q16665). Nature of the assay: ATG_HIF1a_CIS: Attagene CIS-FACTORIAL HepG2 Assay for human Hypoxia Inducible Factor 1 (HIF1A) (AID 2282951). The following applies: HepG2 Attagene cis-factorial HIF1a reporter transcription; actives raise or lower the signal. The method, boiled down: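 Fluorescence intensity of capillary-separated, 6-FAM-labelled reporter amplicons gives mRNA induction in HepG2 cells carrying transfected cis-promoter reporter units; cells exposed 24 h, responses fitted up or down from DMSO.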
Chain of Hypoxia-inducible factor 1-alpha (Homo sapiens) (Q16665 whole entry, looked up): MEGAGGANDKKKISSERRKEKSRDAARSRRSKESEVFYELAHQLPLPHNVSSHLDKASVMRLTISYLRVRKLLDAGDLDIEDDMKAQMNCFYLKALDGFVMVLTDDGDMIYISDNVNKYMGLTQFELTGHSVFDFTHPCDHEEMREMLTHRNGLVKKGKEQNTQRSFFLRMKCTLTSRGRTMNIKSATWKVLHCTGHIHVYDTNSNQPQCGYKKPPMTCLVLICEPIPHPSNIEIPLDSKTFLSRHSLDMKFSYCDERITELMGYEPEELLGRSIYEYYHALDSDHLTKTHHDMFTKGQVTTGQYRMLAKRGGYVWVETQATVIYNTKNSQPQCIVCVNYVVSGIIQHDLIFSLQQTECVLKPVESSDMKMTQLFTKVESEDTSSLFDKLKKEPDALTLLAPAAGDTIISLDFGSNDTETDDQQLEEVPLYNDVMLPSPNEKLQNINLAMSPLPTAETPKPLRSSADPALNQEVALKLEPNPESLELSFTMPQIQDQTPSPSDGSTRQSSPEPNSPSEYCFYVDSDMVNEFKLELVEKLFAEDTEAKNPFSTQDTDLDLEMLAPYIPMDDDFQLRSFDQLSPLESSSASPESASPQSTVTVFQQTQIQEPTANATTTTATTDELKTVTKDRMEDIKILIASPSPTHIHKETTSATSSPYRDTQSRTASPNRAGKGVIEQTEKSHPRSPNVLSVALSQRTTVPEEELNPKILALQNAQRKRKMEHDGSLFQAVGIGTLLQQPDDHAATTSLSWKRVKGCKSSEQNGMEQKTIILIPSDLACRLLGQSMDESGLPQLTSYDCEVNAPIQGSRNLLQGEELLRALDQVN

In assay [7] the target is Hepatocyte nuclear factor 6 (Homo sapiens) (UniProt Q9UBC0). In words: ATG_HNF6_CIS: Attagene CIS-FACTORIAL HepG2 Assay for human Hepatocyte Nuclear Factor 6 (HNF6) (AID 2282952). The following applies: HepG2 Attagene cis-factorial HNF6 reporter transcription; actives raise or lower the signal. Summed up:
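Transiently transfected HepG2 cells expressing cis-regulated reporter transcription units were exposed to chemical for 24 h in a 24-well format. Reporter transcript abundance was determined by fluorescence capillary electrophoresis.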

Assay [8] has as its target Heat shock factor protein 1 (Homo sapiens) (UniProt Q00613). Nature of the assay: ATG_HSE_CIS: Attagene CIS-FACTORIAL HepG2 Assay for human Heat Shock Transcription Factor 1 (HSE) (AID 2282953). The settings on record: HepG2 HSE cis-reporter, Attagene RNA transcription; actives raise or lower the signal. The method, boiled down: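 After a 24 h incubation with test chemical, transfected HepG2 cells were harvested for RNA; reporter transcripts were measured by RT-PCR and capillary electrophoresis. Values reflect gain or loss of signal relative to DMSO.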

The nature of assay [9]: ATG_MRE_CIS: Attagene CIS-FACTORIAL HepG2 Assay for human Metal Responsive Element (MRE) (AID 2282954). The following applies: HepG2 MRE cis-reporter transcription, Attagene multiplex; actives raise or lower the signal. Summed up:
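Step one: transfect HepG2 with cis-regulated reporter units. Step two: dose 24 h. Step three: isolate RNA, RT-PCR, 6-FAM label, HpaI digest, capillary electrophoresis. Fit bidirectionally to DMSO.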

Assay [10] is described as follows: ATG_PBREM_CIS: Attagene CIS-FACTORIAL HepG2 Assay for human Phenobarbital-responsive Enhancer Module (PBREM) (AID 2282955). The settings on record: HepG2 PBREM cis-reporter, Attagene multiplexed transcription; actives raise or lower the signal. The method, boiled down:
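Cells were transfected with cis-element reporter units and treated for 24 h, after which RNA was extracted and reporter transcripts measured by RT-PCR and capillary electrophoresis.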

The target in assay [11] is Paired box protein Pax-6 (Homo sapiens) (UniProt P26367). Nature of the assay: ATG_Pax6_CIS: Attagene CIS-FACTORIAL HepG2 Assay for human Paired Box 6 (PAX6) (AID 2282956). The following applies: HepG2 CIS-FACTORIAL PAX6 reporter transcription, RNA readout; actives raise or lower the signal. The method, boiled down: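 After twenty-four hours of chemical exposure, transfected HepG2 cells are harvested for RNA. Cis-promoter reporter transcripts are amplified, fluorescently labelled and sized by capillary electrophoresis, with gain and loss of signal scored against DMSO.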
Chain of Paired box protein Pax-6 (Homo sapiens) (P26367 whole entry, looked up): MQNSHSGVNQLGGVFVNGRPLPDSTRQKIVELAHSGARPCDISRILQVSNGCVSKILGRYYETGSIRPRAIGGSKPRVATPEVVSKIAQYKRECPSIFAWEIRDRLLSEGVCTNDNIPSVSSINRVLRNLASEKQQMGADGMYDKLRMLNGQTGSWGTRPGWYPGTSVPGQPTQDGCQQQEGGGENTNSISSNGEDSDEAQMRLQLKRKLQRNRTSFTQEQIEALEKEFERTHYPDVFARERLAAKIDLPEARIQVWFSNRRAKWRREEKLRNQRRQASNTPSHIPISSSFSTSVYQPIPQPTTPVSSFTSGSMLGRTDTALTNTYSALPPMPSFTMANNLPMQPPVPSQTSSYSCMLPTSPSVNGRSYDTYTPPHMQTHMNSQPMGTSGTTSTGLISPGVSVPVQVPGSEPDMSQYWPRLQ

Assay [12] can be described thus: ATG_PXRE_CIS: Attagene CIS-FACTORIAL HepG2 Assay for human Pregnane X Receptor Element (PXRE) (AID 2282957). The settings on record: HepG2 Attagene CIS-FACTORIAL PXRE reporter, mRNA; actives raise or lower the signal. The method, boiled down: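 Cis-element reporter mRNA in human hepatoma HepG2 cells is measured 24 h post-dosing by RT-PCR, primer-extension labeling and capillary electrophoresis; gain or loss of signal is fitted relative to DMSO.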

The nature of assay [13]: ATG_PPRE_CIS: Attagene CIS-FACTORIAL HepG2 Assay for human Peroxisome Proliferator-activated Response Element (PPRE) (AID 2282958). The following applies: HepG2 PPRE cis-element reporter, Attagene transcription factor profiling; actives raise or lower the signal. The method, boiled down: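 In this cell-based multiplex, a PPRE cis element drives a reporter sequence in transiently transfected HepG2 cells. Following 24 h treatment, labeled cDNA amplicons are sized and quantified by capillary electrophoresis, with DMSO defining baseline.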

Assay [14] in a line: ATG_RORE_CIS: Attagene CIS-FACTORIAL HepG2 Assay for human RAR-related Orphan Receptor Element (RORE) (AID 2282959). The settings on record: HepG2 Attagene cis-factorial RORE reporter, mRNA; actives raise or lower the signal. The method, boiled down:
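Endogenous factor activity at a cis response element is read as reporter transcript levels in HepG2 cells, 24 h post-dose. Transcripts are quantified by RT-PCR with capillary electrophoresis, and data fitted in both directions against DMSO.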

Assay [15] can be described thus: ATG_Sox_CIS: Attagene CIS-FACTORIAL HepG2 Assay for human SRY-box transcription factor (SOX) (AID 2282960). The following applies: HepG2 Attagene cis-factorial SOX reporter, mRNA; actives raise or lower the signal. Summed up: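 Measures mRNA induction of a SOX1-associated reporter in HepG2 after 24 h dosing. Fluorescently labelled RT-PCR fragments are separated by capillary electrophoresis, and gain or loss relative to DMSO control is fitted.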

Assay [16] deals with Transcription factor Sp1 (Homo sapiens) (UniProt P08047). Nature of the assay: ATG_Sp1_CIS: Attagene CIS-FACTORIAL HepG2 Assay for human Specificity Protein 1 (Sp1) (AID 2282961). The following applies: HepG2 Sp1 cis-reporter transcription, actives raise or lower the signal. The method, boiled down:
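Cells: HepG2, transiently transfected with cis-regulated multiplexed reporters. Exposure: 24 h. Detection: reporter transcripts amplified, fluorescently labeled, restriction-digested and sized by capillary electrophoresis. Analysis: bidirectional fit relative to DMSO.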

The nature of assay [17]: ATG_SREBP_CIS: Attagene CIS-FACTORIAL HepG2 Assay for human Sterol Regulatory Element Binding (SREBP) (AID 2282962). The settings on record: HepG2 Attagene cis-factorial SREBP reporter, mRNA; actives raise or lower the signal. Summed up:
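Twenty-four hours after chemical dosing of transfected HepG2 cultures, reporter RNA was converted to cDNA, amplified, end-labelled with 6-FAM and resolved by capillary electrophoresis. Responses were fitted relative to DMSO.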

Assay [18] deals with Signal transducer and activator of transcription 3 (Homo sapiens) (UniProt P40763). In words: ATG_STAT3_CIS: Attagene CIS-FACTORIAL HepG2 Assay for human Signal Transducer and Activator of Transcription 3 (STAT3) (AID 2282963). The settings on record: HepG2, Attagene cis-factorial STAT3 reporter transcription; actives raise or lower the signal. Summed up:
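Transcript-level reporter assay. HepG2 transient MRTU transfection, 24 h exposure, fluorescence detection after RT-PCR and CE; DMSO baseline.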

Assay [19] in a line: ATG_TA_CIS: Attagene CIS-FACTORIAL HepG2 Assay for human TA Basal Promoter (AID 2282964). The following applies: HepG2 Attagene CIS-factorial TA basal promoter reporter; actives raise or lower the signal. The method, boiled down: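 Multiplexed mRNA reporter assay, HepG2, 24 h. Reporter cDNA amplified, 6-FAM primer-extended, HpaI-cut, CE-sized; DMSO = negative control and baseline.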

Assay [20] can be described thus: ATG_TCF_b_cat_CIS: Attagene CIS-FACTORIAL HepG2 Assay for human T-Cell-Factor with beta-catenin (TCF/b-cat) (AID 2282965). The settings on record: HepG2 TCF/beta-catenin cis-reporter transcription, actives raise or lower the signal. Summed up: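 HepG2 cells transiently transfected with multiple cis-promoter-regulated reporter transcription units, so endogenous transcription factor activity is measured. Reporter mRNA read 24 hours after dosing by RT-PCR, fluorescent labelling and capillary electrophoresis; bidirectional fitting against DMSO.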

For orientation: AC50 means the concentration giving half of the maximal activity seen.

Calls of active or inactive are those of the source. Rule for the calls: active = hit-call score of the fitted dose curve at least 0.9, where 1 is the maximum; inactive = score below 0.9.

Chain of Signal transducer and activator of transcription 3 (Homo sapiens) (P40763 whole entry, looked up): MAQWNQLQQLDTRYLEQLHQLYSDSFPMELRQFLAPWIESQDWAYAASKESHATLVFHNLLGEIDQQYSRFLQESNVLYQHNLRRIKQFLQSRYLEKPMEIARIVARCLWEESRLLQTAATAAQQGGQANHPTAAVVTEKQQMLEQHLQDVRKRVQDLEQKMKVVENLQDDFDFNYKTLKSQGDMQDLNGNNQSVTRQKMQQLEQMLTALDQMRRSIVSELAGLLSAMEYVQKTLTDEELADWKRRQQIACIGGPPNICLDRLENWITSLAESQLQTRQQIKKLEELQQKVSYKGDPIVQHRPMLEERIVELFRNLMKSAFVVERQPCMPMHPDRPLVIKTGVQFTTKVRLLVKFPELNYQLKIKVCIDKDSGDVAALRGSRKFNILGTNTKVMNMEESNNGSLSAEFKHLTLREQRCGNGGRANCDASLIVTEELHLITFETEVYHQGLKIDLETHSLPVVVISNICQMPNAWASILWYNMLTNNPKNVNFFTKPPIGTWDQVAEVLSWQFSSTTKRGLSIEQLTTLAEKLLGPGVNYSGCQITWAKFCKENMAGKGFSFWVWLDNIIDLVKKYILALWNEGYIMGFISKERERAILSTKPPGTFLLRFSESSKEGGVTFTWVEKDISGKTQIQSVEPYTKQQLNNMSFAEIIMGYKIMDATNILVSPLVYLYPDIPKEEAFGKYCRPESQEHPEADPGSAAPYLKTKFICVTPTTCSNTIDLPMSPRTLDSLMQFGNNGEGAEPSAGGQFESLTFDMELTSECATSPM
Chain of Hepatocyte nuclear factor 6 (Homo sapiens) (Q9UBC0 whole entry, looked up): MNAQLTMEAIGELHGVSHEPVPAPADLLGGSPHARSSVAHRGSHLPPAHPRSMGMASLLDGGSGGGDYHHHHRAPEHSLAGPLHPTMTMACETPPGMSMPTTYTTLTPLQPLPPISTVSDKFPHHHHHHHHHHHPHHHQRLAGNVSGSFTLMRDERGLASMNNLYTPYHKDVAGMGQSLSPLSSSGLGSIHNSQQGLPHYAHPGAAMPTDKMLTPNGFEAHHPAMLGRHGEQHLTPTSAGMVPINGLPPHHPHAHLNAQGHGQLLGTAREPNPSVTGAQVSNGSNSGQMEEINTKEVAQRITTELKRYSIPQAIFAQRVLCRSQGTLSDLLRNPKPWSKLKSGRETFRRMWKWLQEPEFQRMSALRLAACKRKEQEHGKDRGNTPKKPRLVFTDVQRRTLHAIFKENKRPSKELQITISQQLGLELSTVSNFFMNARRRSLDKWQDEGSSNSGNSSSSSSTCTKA
Chain of Bile acid receptor (Homo sapiens) (Q96RI1 whole entry, looked up): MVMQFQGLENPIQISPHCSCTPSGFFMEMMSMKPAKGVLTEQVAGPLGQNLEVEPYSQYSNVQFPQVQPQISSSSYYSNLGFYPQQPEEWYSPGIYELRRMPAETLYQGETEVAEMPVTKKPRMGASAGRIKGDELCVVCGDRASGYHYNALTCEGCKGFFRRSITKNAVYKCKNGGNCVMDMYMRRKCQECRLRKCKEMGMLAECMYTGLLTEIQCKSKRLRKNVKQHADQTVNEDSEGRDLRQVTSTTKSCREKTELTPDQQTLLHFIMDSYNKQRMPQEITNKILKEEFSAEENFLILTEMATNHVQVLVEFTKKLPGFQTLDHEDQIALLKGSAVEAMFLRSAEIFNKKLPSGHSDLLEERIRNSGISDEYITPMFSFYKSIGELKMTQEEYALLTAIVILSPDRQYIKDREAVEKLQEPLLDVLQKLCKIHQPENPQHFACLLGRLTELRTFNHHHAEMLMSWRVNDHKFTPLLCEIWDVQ
Chain of Transcription factor Sp1 (Homo sapiens) (P08047 whole entry, looked up): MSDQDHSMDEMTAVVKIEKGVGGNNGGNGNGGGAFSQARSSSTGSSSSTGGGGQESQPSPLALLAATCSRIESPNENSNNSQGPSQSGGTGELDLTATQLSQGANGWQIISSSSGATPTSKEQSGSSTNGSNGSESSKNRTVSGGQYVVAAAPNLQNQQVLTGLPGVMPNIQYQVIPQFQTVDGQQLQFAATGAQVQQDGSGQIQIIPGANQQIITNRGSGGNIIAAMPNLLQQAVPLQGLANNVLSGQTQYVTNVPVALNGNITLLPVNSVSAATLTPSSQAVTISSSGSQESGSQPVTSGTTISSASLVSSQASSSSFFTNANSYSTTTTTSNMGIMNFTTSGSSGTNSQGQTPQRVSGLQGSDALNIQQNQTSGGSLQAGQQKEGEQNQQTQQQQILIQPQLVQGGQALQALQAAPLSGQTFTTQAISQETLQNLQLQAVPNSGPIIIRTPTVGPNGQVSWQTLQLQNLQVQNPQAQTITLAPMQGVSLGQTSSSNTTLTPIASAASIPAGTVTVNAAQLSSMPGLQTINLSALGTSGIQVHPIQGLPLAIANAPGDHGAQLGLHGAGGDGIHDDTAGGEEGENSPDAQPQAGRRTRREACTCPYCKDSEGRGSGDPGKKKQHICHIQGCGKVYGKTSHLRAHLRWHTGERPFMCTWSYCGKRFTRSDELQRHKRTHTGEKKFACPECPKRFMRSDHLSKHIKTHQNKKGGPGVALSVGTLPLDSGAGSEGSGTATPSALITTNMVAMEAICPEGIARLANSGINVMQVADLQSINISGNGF
Chain of Heat shock factor protein 1 (Homo sapiens) (Q00613 whole entry, looked up): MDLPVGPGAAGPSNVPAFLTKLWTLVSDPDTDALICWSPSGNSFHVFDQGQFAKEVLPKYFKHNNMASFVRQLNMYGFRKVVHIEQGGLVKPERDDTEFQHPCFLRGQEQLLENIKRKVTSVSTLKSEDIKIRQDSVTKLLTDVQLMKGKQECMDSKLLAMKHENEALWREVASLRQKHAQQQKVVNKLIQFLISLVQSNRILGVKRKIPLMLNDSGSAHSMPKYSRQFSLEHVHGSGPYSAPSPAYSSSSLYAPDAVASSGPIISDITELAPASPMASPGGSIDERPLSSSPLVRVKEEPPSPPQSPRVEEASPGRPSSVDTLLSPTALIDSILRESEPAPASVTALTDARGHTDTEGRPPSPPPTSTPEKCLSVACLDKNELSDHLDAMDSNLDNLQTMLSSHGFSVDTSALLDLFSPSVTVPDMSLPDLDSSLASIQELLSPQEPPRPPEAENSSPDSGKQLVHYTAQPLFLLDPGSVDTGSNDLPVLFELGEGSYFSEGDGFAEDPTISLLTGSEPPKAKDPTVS

As for `OCC(F)(F)OC(F)(F)C(F)(F)OC(F)(F)C(F)(F)OC(F)(F)CO`, the molecule was called inactive in [1], in assay [2], in assay [3], in assay [4], in assay [5] and in [6]. The result in [7], in assay [8], in assay [9], in assay [10], in assay [11] and in assay [13] was inactive. In addition, the molecule was called inactive in assay [14], in assay [15], in assay [16], in [17], in [18] and in assay [19]. The half-maximal activity concentration (AC50) in assay [12] was 13.9 µM (active); in [20] it was 9.92 µM (active).

As to `COP(=O)(CCC(=O)NCO)OC`, the call in [1], in [2], in assay [3], in assay [4], in [5] and in assay [6] was inactive. For the same molecule, the result in [7], in assay [8], in assay [9], in [10], in assay [11] and in assay [12] was inactive. Moreover, the outcome in assay [13], in [14], in [15], in assay [16], in assay [18] and in assay [19] was inactive. Further, in assay [20], the molecule was called inactive.

Turning to `CCCCOCC1CO1` (centres undefined), the molecule was classed as inactive in assay [1], in assay [2], in assay [3], in assay [4], in [5] and in assay [6]. Besides, the result in assay [7], in assay [8], in assay [9], in [10], in assay [11] and in assay [12] was inactive. The molecule was called inactive in assay [13], in assay [15], in assay [16], in assay [18], in assay [19] and in assay [20].

As for `CC(=O)CCc1ccc2c(c1)OCO2`, the molecule was called inactive in assay [1], in assay [2], in assay [3], in [4], in [5] and in assay [6]. Moreover, the result in assay [7], in [8], in assay [9], in assay [10], in assay [11] and in assay [13] was inactive. The molecule was called inactive in assay [14], in [15], in [16], in assay [17], in assay [18] and in assay [19]. Besides, the outcome in assay [20] was inactive. Besides, the AC50 in assay [12] was 27.9 µM (active).

`Nc1ccc([N+](=O)[O-])cc1Cl`: the molecule was called inactive in assay [1], in assay [2], in assay [3], in [4], in assay [5] and in assay [6]. For the same molecule, the outcome in assay [7], in [8], in [9], in [10], in assay [11] and in assay [13] was inactive. The outcome in assay [14], in assay [15], in assay [16], in assay [18], in assay [19] and in assay [20] was inactive. Besides, in assay [12], the half-maximal activity concentration (AC50) was 67.3 µM (active).

As for `NC(=O)C(F)(F)C(F)(F)F`, the call in assay [1], in assay [2], in [3], in assay [4], in assay [5] and in assay [6] was inactive. The call in assay [7], in [8], in assay [9], in assay [10], in assay [11] and in assay [12] was inactive. In addition, the call in assay [13], in [15], in [16], in [17], in assay [18] and in [19] was inactive. Further, the call in [20] was inactive.

As for `CCOP(=O)(O)C(N)=O`, the call in assay [1], in assay [2], in assay [3], in [4], in assay [5] and in [6] was inactive. The molecule was called inactive in assay [7], in [8], in [9], in [10], in [11] and in assay [13]. The result in assay [15], in [16], in assay [17], in assay [18], in assay [19] and in [20] was inactive. In assay [12], the AC50 was 47.9 µM (active).
